The source made the active and inactive calls. Rule for the calls: active = hit-call score of the fitted dose curve at least 0.9, where 1 is the maximum; inactive = score below 0.9.

Read-out in this assay: matrix metalloproteinase-3 (MMP3), MMP3 (gene 4314)
Nature of the assay: LTEA_HepaRG_MMP3: Life Technologies and Expression Analysis (LTEA) Assay for matrix metalloproteinase-3 (MMP3) using HepaRG (AID 2283519). The conditions noted are these: mRNA level, 48 h; actives raise or lower the signal. As to the method: LTEA_HepaRG is a cell based, multiplexed-readout assay that uses HepaRG, a human liver cell line, with measurements taken at 48 hours after chemical dosing on a 96-well plate.LTEA_HepaRG_MMP3 is one of 102 assay component(s) measured in the LTEA HepaRG cell culture assay. It is a marker of Fibrosis.Data from the assay component LTEA_HepaRG_MMP3 was analyzed into 1 endpoint. This assay endpoint, LTEA_HepaRG_MMP3, was analyzed with bidirectional fitting relative to DMSO as the negative control and baseline of activity. Using a type of inducible reporter, measures of mRNA induction for gain or loss-of-signal activity can be used to understand regulation of transcription factor activity. To generalize the intended target to other relatable targets, this assay endpoint is annotated to the protease intended target family, where the subfamily is matrix metalloproteinase.
A total of 1060 chemcials from the ToxCast library were tested in eight-point concentration-response experiments. Cell culture and cytotoxicity assays were conducted at Thermo Fisher Scientific's Custom Services facility (Madison, WI). A single lot of human HepaRG cells (Thermo Fisher Scientific, Frederick, MD) was used for the cell culture experiments. 96-well format collagen type I coated plates of human HepaRG cells were prepared using established methods. Briefly, cryopreserved HepaRG cells were thawed, plated at a density of approximately 100,000 cells/well in HepaRG Thaw, Plate, and General Purpose media (HPRG770, Thermo Fisher Scientific), and incubated for 48 hours. 0.5% DMSO was selected as vehicle control to balance the requisite need of DMSO in HepaRG cultures to maintain differentiation (for example, baseline metabolism, proportions of hepatocytes vs. cholangiocytes), while enabling further hepatic receptor pathway activation (for example, PXR and CAR) in response to chemical exposure. 48 hours after plating, the culture medium was replaced with HepaRG Serum-Free Incudtion Media. Cells were exposed to each test chemical in duplicate and maintained in CO2 incubators for another 48 hours. Chemical plates were thawed to room temperature and 200x concentrations of treatment groups were prepared. 8-point conentration-reponse curves were made with the highest exposure at 100 uM, followed by half-log dilutions, all in 0.5% DMSO. Each test plate contained variouse controls, induction positive controls (1mM phenobarbital), cytotoxicity positive controls ([…] aflatoxin B1), vehicle controls (0.5% DMSO), and total lysis controls (0.5% DMSO). Cell morphology images were taken using an Essen IncuCyte FLR automated microscope, with six 96-well plates imaged in about 24 minutes. Images were captured and exported and JPEG files. Spent culture media was transfered to black-well plates for the LDH assay, and remaining media was sorted at -80 C for later use. Cells were treated with RLT buffer and frozen until shipped for gene expression analysis. Total RNA was isolated from the cell suspension in 75 uL of Buffer RLT (Qiagen, Germantown, MD 20874) by Quintiles/Expression Analysis (Durham, NC) using a custom isolation procedure. Total RNA from each plate well was transferred to a preamplification plate. Fluidigm's 96.96 Dynamic ArrayTM (Fluidigm, Amsterdam, the Netherlands) technology was used for gene expression analyses by quantitative reverse transcription polymerase chain reaction (qRT-PCR, performed by Quintiles/Expression Analysis, Durham, NC)89. Standard TaqManTM Assays (Applied Biosystems/ThermoFisher Scientific, Foster City, CA) were used to assess the expression of 93 genes selected based on their selectivity and sensitivity to important hepatic receptors known to be modulated by environmental chemicals; importance in human hepatocyte functionality; and hepatotoxicity. […]
Consider `CCCCC(CC)COC(=O)c1ccccc1C(=O)O` (stereo not given), for which the compound was classed as inactive.

On to `COC(=O)c1ccccc1C(=O)O`, for which the compound was classed as inactive.

As to `CCCCOC(=O)C(C)Oc1ccc(Oc2ccc(C(F)(F)F)cn2)cc1` (stereo not given), the outcome was inactive.

Regarding `CCCCCCC(C)OC(=O)COc1nc(F)c(Cl)c(N)c1Cl` (stereo not given), the outcome was inactive.

For the compound `COC(=O)CSc1cc(N=c2sc(=O)n3n2CCCC3)c(F)cc1Cl`, the compound was classed as inactive.

Take `CCCN(CCC)C(=O)SCC`: the call was inactive.

Consider `CCOC(=O)C(C)Oc1ccc(Oc2nc3ccc(Cl)cc3o2)cc1` (stereo not given), for which the compound was classed as inactive.

On to `COC(=O)c1ccc(I)cc1S(=O)(=O)NC(=O)Nc1nc(C)nc(OC)n1`, for which the compound was classed as inactive.

Consider `COCCO`, for which the call was inactive.

Consider `CC(=O)[C@H]1CC[C@H]2[C@@H]3CCC4=CC(=O)CC[C@]4(C)[C@H]3CC[C@]12C`, for which the AC50 (usually the concentration at which the activity in the assay is half-maximal) was 66 µM (active).

Turning to `CCN(CC)C(=O)c1cccc(C)c1`, the call was inactive.

Consider `CCSC(=O)N(CC(C)C)CC(C)C`, for which the compound was called inactive.

For `C[C@]12CC[C@@H]3c4ccc(O)cc4C[C@@H](CCCCCCCCCS(=O)CCCC(F)(F)C(F)(F)F)[C@H]3[C@@H]1CC[C@@H]2O` (stereo not given in full), the AC50 is 0.084 µM (active).

With `CCCN(CCC)c1c([N+](=O)[O-])cc(C(F)(F)F)c(N)c1[N+](=O)[O-]`, the result was inactive.

Turning to `O=C(c1ccccc1)C1CCCCC1`, the outcome was inactive.

As to `O=C(O)c1ccccc1`, the result was inactive.

Turning to `CC(C)(c1ccc(O)cc1)c1ccc(O)cc1`, the compound was called inactive.

Regarding `Oc1ccc(C(c2ccc(O)cc2)C(Cl)(Cl)Cl)cc1`, the AC50 is 90.5 µM (active).

For the compound `S=C(S)NCCNC(=S)S.[Mn+2].[S-]C([S-])=NCCN=C([S-])[S-].[Zn+2]`, the outcome was inactive.

Regarding `S=C([S-])NCCNC(=S)[S-].[Mn+2]`, the compound was classed as inactive.

In the case of `CCC(C)OC(=O)N1CCCCC1CCO` (stereo not given), the result was inactive.

On to `O=C(Nc1ccc([N+](=O)[O-])cc1Cl)c1cc(Cl)ccc1O`, for which the AC50 was 4.24 µM (active).

Regarding `CCCOC(=O)c1ccc(C(=O)OCCC)nc1`, the call was inactive.

With `c1ccc2[nH]c(-c3cscn3)nc2c1`, the compound was classed as inactive.

Consider `CCOC(=O)COc1cc(-n2ncc(C(F)(F)F)c(C)c2=O)c(F)cc1Cl`, for which the result was inactive.

Regarding `O=C(c1ccc(O)cc1O)c1ccc(O)cc1O`, the compound was classed as inactive.

Regarding `CCN(Cc1c(F)cccc1Cl)c1c([N+](=O)[O-])cc(C(F)(F)F)cc1[N+](=O)[O-]`, the compound was classed as inactive.

`CC1(C)C(C=C(Cl)Cl)C1C(=O)OCc1cccc(Oc2ccccc2)c1` (stereo not given): the result was inactive.

Take `CCCOC(=O)NCCCN(C)C`: the compound was called inactive.

Consider `N#CSCSc1nc2ccccc2s1`, for which the call was inactive.

Consider `C#CCOC(=O)[C@@H](C)Oc1ccc(Oc2ncc(Cl)cc2F)cc1`, for which the result was inactive.

For the compound `CN(C)C(=O)Nc1ccc(Cl)c(Cl)c1`, the outcome was inactive.

As to `CCOC(=O)c1ccc(O)cc1`, the compound was called inactive.

Take `CC(=O)S[C@@H]1CC2=CC(=O)CC[C@]2(C)[C@H]2CC[C@@]3(C)[C@@H](CC[C@@]34CCC(=O)O4)[C@H]12`: the call was inactive.

In the case of `CCCCC(CC)CN1C(=O)C2C3C=CC(C3)C2C1=O` (stereo not given), the result was inactive.

In the case of `C#C[C@]1(O)CC[C@H]2[C@@H]3CCC4=CC(=O)CC[C@@H]4[C@H]3CC[C@@]21CC`, the compound was classed as inactive.

Regarding `CCOC(=O)C(C)Oc1ccc(Oc2cnc3cc(Cl)ccc3n2)cc1` (stereo not given), the AC50 was 8.53 µM (active).

Consider `COc1c(Cl)ccc(Cl)c1C(=O)O`, for which the call was inactive.

For the compound `CC(C)CCCCCCc1ccc(O)cc1`, the outcome was inactive.

In the case of `C[C@]12C[C@H](O)[C@H]3[C@@H](CCC4=CC(=O)CC[C@@]43C)[C@@H]1CC[C@@H]2C(=O)CO`, the outcome was inactive.

The values are drawn from PubChem BioAssay (EPA / NIEHS).
